# Source: PubChem BioAssay
# aDG glyco up: activators of alpha-DG glycosylation, primary screen, uHTS, Pro5-aDG cells, AlphaScreen. activation, % at 10 µM. alpha-DG glycosylation AlphaScreen (IIH6); 0% Pro5, 100% B10-LARGE cell signal. 360,000 compounds, 0.22% hits;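 active = activation of at least 8% versus controls, or a plate z-score of at least 8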;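 note: Pro5 are CHO cells carrying HIG-tagged alpha-DG that lacks glycosylation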
# APOBEC3A inh: APOBEC3A ssDNA deaminase inhibitors, primary screen, selectivity assay for APOBEC3G inhibitor project, biochemical, FAM/TAMRA oligo cleavage fluorescence | DNA dC->dU-editing enzyme APOBEC-3A (Homo sapiens), P31941 | recombinant A3A, FAM/TAMRA ssDNA deamination fluorescence | inhibition, % at 20 µM | 330,000 compounds, 0.41% hits;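 active = at least 40% inhibition at 20 µM here, with at most 30% in a related deaminase screen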;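 note: plate controls were A3A with DMSO for no effect and wells lacking A3A enzyme for full effect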
# A3G deaminase: APOBEC3G DNA deaminase inhibitors, primary screen, biochemical, fluorescence, single-stranded DNA substrate, uHTS; AID 493012, 2011; 330,000 compounds, 0.28% hits; DNA dC->dU-editing enzyme APOBEC-3G (Homo sapiens), Q9HC16; recombinant A3G, ssDNA deamination FAM/TAMRA fluorescence; inhibition, % at 20 µM;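 active = inhibition of at least 40% at 20 µM, with no more than 30% in the related APOBEC3A deaminase screen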;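 note: plate controls were DMSO wells with A3G for no effect and wells lacking A3G enzyme for full effect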
# PHOSPHO1 inh: PubChem AID 1565. Phosphoethanolamine/phosphocholine phosphatase (Homo sapiens), Q8TCT1. recombinant PHOSPHO1, absorbance phosphatase assay. inhibition, % at 13.3 µM. 290,000 compounds, 1.1% hits; in the data active = inhibition above about 60%
# Target sequence (Q8TCT1 whole entry, looked up): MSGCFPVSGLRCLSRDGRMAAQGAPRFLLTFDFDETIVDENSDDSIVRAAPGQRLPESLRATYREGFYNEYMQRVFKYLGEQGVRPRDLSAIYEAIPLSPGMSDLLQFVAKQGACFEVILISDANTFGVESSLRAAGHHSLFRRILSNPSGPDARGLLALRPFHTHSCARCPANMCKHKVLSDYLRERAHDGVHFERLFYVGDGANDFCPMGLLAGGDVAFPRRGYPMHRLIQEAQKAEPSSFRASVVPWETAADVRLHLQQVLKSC
# rCAG RNA binder: binders of r(CAG) RNA repeats, primary screen, biochemical, fluorescence | r(CAG) RNA repeat, TO-PRO-1 dye displacement fluorescence | inhibition, % at 3 µM | 370,000 compounds, 1.3% hits;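 active = inhibition above the plate cutoff, the mean of all test compounds on that plate plus 3 SD, cut at about 35% in these data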;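 note: 0% = DMSO alone and 100% = 100 µM mitoxantrone as full dye displacement; higher means more dye released from RNA so lower well fluorescence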
# ALR H2O2 inh: inhibitors of human ALR sulfhydryl oxidase, primary screen, biochemical, H2O2 detection, HRP-luminol luminescence, single point. inhibition, % (no concentration beside the values). 290,000 compounds, 3.8% hits. purified ALR, DTT oxidation. FAD-linked sulfhydryl oxidase ALR (Homo sapiens), P55789;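 active = mean replicate inhibition above about 79%, with every replicate also reaching it, limit read from the data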
# Target sequence (P55789 whole entry, looked up): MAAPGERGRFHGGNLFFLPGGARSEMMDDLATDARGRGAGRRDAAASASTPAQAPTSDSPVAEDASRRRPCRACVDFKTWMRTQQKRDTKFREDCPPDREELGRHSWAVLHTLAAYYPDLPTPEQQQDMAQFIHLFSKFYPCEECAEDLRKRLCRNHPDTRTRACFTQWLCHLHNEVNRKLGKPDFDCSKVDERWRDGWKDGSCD
# * hit, by the source's call; ? = inconclusive; . = not tested or not shown. Sampled rows, rich in hits. Any-hit rate of the full collection: about 5.4%.
SMILES,aDG glyco up,APOBEC3A inh,A3G deaminase,PHOSPHO1 inh,rCAG RNA binder,ALR H2O2 inh
COc1ccc(OC)c(S(=O)(=O)Nc2cccc(O)c2)c1,0,1,-9,.,-2,18
COC(=O)[C@]12C[C@H](CC(=O)NCc3cccc(C(F)(F)F)c3)C(=O)N(Cc3cccc4ccccc34)C1=C[C@H](COCc1ccccc1)O[C@@H]2C,.,.,.,.,7,.
CCOc1ccc(-n2cc(C(=O)N3CCC(C)CC3)c3cc(OC)c(OC)cc3c2=O)cc1,7.5*,13,3,10,-4,-4
O=C(CSc1nc2ccccc2[nH]1)c1ccc(Cl)s1,0,4,-2,103*,14,.
COc1ccc(-c2nn(-c3ccccc3)cc2/C=C2/SC(=S)N(CCC(=O)O)C2=O)cc1,0,-2,-7,-38,20,.
Cc1cc(C2(c3ccc(O)c(C)c3)OC(=O)c3ccccc32)ccc1O,0,17,2,-3,11,77*
CCCS(=O)(=O)N1CCCC(C(=O)NCCCN(C)c2ccccc2)C1 (centres undefined),0,0,0,17,-1,82*
Cn1cc(C(=O)N/N=C/C2=C(N3CCOCC3)C(=C\c3ccccc3)/CC2)ccc1=O,0,-9,-8,0,2,89*
NC1CCCCC1N=Cc1c(O)n(CCc2ccc(F)cc2)c(=O)[nH]c1=O (centres undefined),0,.,.,6,6,.
Cc1ccc(OCc2cc(C(=O)N(C)C3CCCc4ccccc43)no2)cc1C (centres undefined),0,.,.,.,7,.
O=[N+]([O-])c1cc(S(=O)(=O)N2CCCCCC2)ccc1F,0,.,.,15,-1,97*
COCc1cc(N2CCNC[C@H]2C)ccc1N1CCS(=O)(=O)CC1,.,.,.,.,4,.
COc1cc(/C=N/NC(=O)c2ccc(-n3cccc3)cc2)ccc1O,0,-5,-6,-5,7,99*
O=C(NCc1ccc(C(=O)NC2CCCC2)cc1)c1cccc(Br)c1,.,.,.,.,2,.
COc1ccc(/C=C/C(=O)NC(=S)Nc2cc([N+](=O)[O-])ccc2O)cc1OC,0,-6,-3,40,52*,4
CC(C)C(=O)Nc1sc2c(c1-c1nc3ccccc3[nH]1)CCCC2,0,2,1,104*,19,14
COC(=O)C1CN(C2CCCC2)CCS(=O)(=O)N1Cc1cn(Cc2ccc(C)cc2)nn1 (centres undefined),.,.,.,.,4,.
Cc1oc(-c2ccccc2F)nc1CS(=O)CC(=O)NC1CCCCC1 (centres undefined),0,2,-3,28,-1,98*
Cc1c2ccccc2cc[n+]1CCCS(=O)(=O)[O-],0,1,-2,30,2,-14
CC(C)(C)OC(=O)NN=C(c1ccc(O)cc1)c1ccc(O)cc1,0,-1,-3,38,-2,82*
C=CCn1c(SCc2nc3ccccc3[nH]2)nnc1-c1ccccn1,0,-2,-11,35,5,-33
NC(=S)N=Nc1c(O)[nH]c2ccccc12,0,2,-3,14,0,.
COc1ccc(NC(NC(=O)c2ccc(OC)cc2)C(Cl)(Cl)Cl)cc1 (centres undefined),3,-3,-6,24,2,98*
Cc1ccc(CN2C(=O)CCC2C(=O)N2CCN(c3ccc(F)cc3)CC2)cc1 (centres undefined),0,2,-1,27,-7,91*
O=c1cc(-c2ccccc2)[nH]c2[nH]n(-c3ccccc3)c(=O)c12,0,1,1,14,22,99*
SMILES,aDG glyco up,APOBEC3A inh,A3G deaminase,PHOSPHO1 inh,rCAG RNA binder,ALR H2O2 inh
COc1ccc(NC(=O)N2CCC(N(C)CCC(C)C)CC2)cc1OC,.,.,.,.,1,.
O=C(O)c1ccccc1C(=O)NNc1ccc(Cl)cc1,0,-3,1,7,0,99*
CC(=O)Nc1ccc(N=Cc2ccc[nH]2)cc1,0,-3,-6,-1,-1,98*
CC(OC(=O)/C=C/c1ccc2ccccc2n1)C(=O)N(C)c1ccccc1 (centres undefined),2,0,-2,.,0,1
CCOC(=O)C1CCN(C(=O)CSCc2nc(-c3ccc(OCC)cc3)oc2C)CC1,4,-21,-6,-7,-9,99*
CN(CCO)c1cccc2c1S(=O)(=O)N(Cc1cn(Cc3ccc(Cl)cc3)nn1)Cc1ccccc1O2,.,.,.,.,4,.
Cc1oc2cc(O)ccc2c(=O)c1Oc1ccccc1,0,-1,-2,38,1,-1
CC[n+]1c(/C=C2/C=C(C)CC(C)(C)C2)sc2ccc(OC)cc21,0,1,8,56,8,?
O=C(CSC1=NCCN1)Nc1cccc(C(F)(F)F)c1,0,0,-3,47,-3,100*
O=C(CN1CCN(c2ccc(O)cc2)CC1)N1CCc2ccccc21,0,-4,30,27,3,80*
C[C@H](NC(=O)c1cc2c([nH]c3ccccc32)c(-c2ccccc2)n1)C(=O)O,0,25,-4,.,22,-8
Cc1ccc(S(=O)(=O)CCC(=O)c2ccc(O)cc2O)cc1,0,0,-1,-18,14,98*
COCC(C)N=Cc1c(O)[nH]c2ccccc12 (centres undefined),0,-5,-9,0,-1,99*
O=C(NCc1ccccc1)C1C(c2ccc3c(c2)OCO3)=Nc2ccccc2N1C(=O)c1ccco1 (centres undefined),0,.,.,.,7,.
CC(C)(C)c1ccc(-c2n[nH]c(=S)n2-c2ccccc2)cc1,0,-2,2,-129,6,.
Cc1ccc(-c2cn3c(n2)SCC3)cc1,0,3,2,1,1,98*
Cc1ccc(NC(=O)c2ccc(Br)o2)c([N+](=O)[O-])c1,0,.,.,.,1,.
O=c1c2cc(Br)ccc2[nH]c(=S)n1Cc1ccccn1,0,-7,-8,3,1,93*
CC1=CC(=C(C#N)c2nc3ccccc3s2)C=C(C)N1CC1CCCO1 (centres undefined),0,2,-2,20,8,95*
CN(CCO)CC(O)CN(c1ccccc1)c1ccccc1 (centres undefined),0,-3,0,16,-4,99*
Cc1cccc(-c2nc(CS(=O)CC(=O)N3CCN(C)CC3)c(C)o2)c1 (centres undefined),0,-2,-6,-2,1,99*
C/C(N)=C(/C#N)C(=O)CSc1nc2ccc(C)cc2[nH]1,0,-3,-2,72*,4,6
